Shown are actives, neighbours in structure and some others; about 10% of the full set was active somewhere.
Pf growth 48h: P. falciparum growth inhibition at 48 hours (one generation); P. falciparum luciferase growth in erythrocytes, 48 h; hit rate 5.9% among 310,000; Potency, µM (series often up to 28.7 µM), for the others: at the top dose activity change, negative = inhibition, most hits filed as inhibitors; active = well fitted inhibition curve with a large enough effect; inconclusive = small, poorly fitted or top-dose-only effect, or another doubt; inactive = no such curve, though single readings can be large or run the other way; also: % is scaled to controls: 0 for no effect and ±100 for the full control effect
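Firefly luciferase activity from engineered P. falciparum reports growth; inhibitors lower the luminescent signal. Cultures contained 2% hematocrit erythrocytes at 0.1% final parasitemia.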
SARS PLpro yeast: inhibitors of SARS-CoV papain-like protease in yeast | S. cerevisiae expressing SARS-CoV PLpro, growth rescue | Potency, µM (titrated, usually from 32.9 µM), inactives show top-dose activity, positive = growth rescue, actives largely listed as activators | hit rate 0.19% among 330,000 | AID 485353; also: 0% is about no effect; nearly all actives have a fitted effect of over 55% in size
NS1 inh: inhibitors of influenza NS1 protein function; AID 2326; hit rate 0.4% among 270,000; Potency, µM (highest dose often 46.1 µM), for the others: at the top dose activity, positive = more growth; also: actives are rising curves; nearly all actives have a fitted effect of over 50% in size
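Read-out: OD600 growth recovery of NS1-expressing budding yeast. Cells grown overnight at 30C in -URA glucose medium, washed, resuspended and diluted 1:100 in 2% galactose assay medium, pH 6.0. Same strain lacking NS1 served as positive control.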
Pf growth 96h: P. falciparum growth inhibition at 96 hour, primary screen for plastid delayed-death inhibitors; hit rate 6.9% among 320,000; Potency, µM (series often up to 28.7 µM), for inactives: top-dose activity change, negative = inhibition, actives largely listed as inhibitors; P. falciparum luciferase reporter growth, 96 h; AID 504834; active = well fitted inhibition curve with a large enough effect; inconclusive = small, poorly fitted or top-dose-only effect, or another doubt; inactive = no such curve, though single readings can be large or run the other way; also: % is scaled to controls: 0 for no effect and ±100 for the full control effect
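Plates of compound plus infected erythrocytes (2% hematocrit, 0.05% parasitemia final) incubate 96 hours, 37 C, 5% CO2. Detection reagent added; reduced luminescence from the parasites' luciferase reporter flags inhibition.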
Active calls of the source: *. Unless noted, calls follow the shape of the full dose curve. Potency is read from the fitted curve at half-maximal effect.

Screening Cc1cc(C(=O)N2CCC(Cc3ccccc3)CC2)no1 returned Pf growth 48h 80%, SARS PLpro yeast 1%, NS1 inh -2% and Pf growth 96h 15µM*.
For Cc1ccc(-c2nnc(-c3ccccc3)o2)cc1 the results were Pf growth 48h 477%, SARS PLpro yeast -25%, NS1 inh -22% and Pf growth 96h inconclusive.
`O=C(NNC(=O)C1CCCCC1)c1cnccn1` gave Pf growth 48h -4%, SARS PLpro yeast -5%, NS1 inh -6% and Pf growth 96h 26%.
Screening O=C(C1CCN(S(=O)(=O)c2ccccc2)CC1)N(CCc1ccccc1)Cc1ccco1 returned Pf growth 48h 13µM*, SARS PLpro yeast 0%, NS1 inh -7% and Pf growth 96h 29%.
CCOc1ccc(C(=O)Nc2cc(S(=O)(=O)Nc3ccccc3Cl)ccc2N2CCOCC2)cc1 was read as Pf growth 48h inconclusive, SARS PLpro yeast -10%, NS1 inh inconclusive and Pf growth 96h 2.6µM*.
Screening CN1CCN(C(=O)C(N)Cc2ccccc2)CC1 (stereo unspecified) returned Pf growth 48h -5%, SARS PLpro yeast 0% and Pf growth 96h 2%.
O=C(Nc1ccnn1C1CCN(CCCc2ccccc2)CC1)c1ccccc1Cl was read as Pf growth 48h -27%, SARS PLpro yeast inconclusive, NS1 inh 2% and Pf growth 96h inconclusive.
Cn1c(=O)c2sccc2n2c(CCCC(=O)NCc3ccc(F)cc3)nnc12 was read as Pf growth 48h 5%, SARS PLpro yeast 0%, NS1 inh 1% and Pf growth 96h inconclusive.
`O=C(Nc1c2c(nn1-c1ccccc1)CS(=O)C2)c1ccc2c(c1)OCO2` (stereo unspecified) gave Pf growth 48h 17%, SARS PLpro yeast 18%, NS1 inh -7% and Pf growth 96h 19%.
C=CCN(CC=C)C(=S)NC(=O)c1ccc(OC)cc1 was read as Pf growth 48h inconclusive, SARS PLpro yeast 0%, NS1 inh -4% and Pf growth 96h 27%.
COc1ccccc1/C=C1\SC(=S)N(CCC(=O)N2CCCCC2CCO)C1=O (stereo unspecified) was read as Pf growth 48h inconclusive, SARS PLpro yeast 2%, NS1 inh 4% and Pf growth 96h inconclusive.
CCn1cc(C(=O)N[C@@H](CCSC)C(=O)NCCOC)c(=O)c2cc3c(cc21)OCO3 was read as Pf growth 48h inconclusive, SARS PLpro yeast 0%, NS1 inh -1% and Pf growth 96h 12µM*.
CCOc1ccc2c(c1)sc(N)[n+]2Cc1cc(C)cc2cccnc12 was read as Pf growth 48h 9.3µM*, SARS PLpro yeast 8%, NS1 inh -24% and Pf growth 96h 1.9µM*.
CCCC(c1nnnn1Cc1ccc(OC)cc1)N1CCN(c2ccccc2)CC1 (stereo unspecified) was read as Pf growth 48h 13µM*, SARS PLpro yeast -3%, NS1 inh -51% and Pf growth 96h -26%.
Screening CN(C(=O)Cn1nnc(-c2ccccc2)n1)C1CCS(=O)(=O)C1 (stereo unspecified) returned Pf growth 48h 7%, SARS PLpro yeast 3% and Pf growth 96h 0%.
CN1CCC(N(C)C(=S)NC(=O)c2cc(-c3cccc(Br)c3)nc3ccccc23)CC1 was read as Pf growth 48h inconclusive, SARS PLpro yeast 0%, NS1 inh 13% and Pf growth 96h inconclusive.
COc1ccc(Cn2c(-c3ccc(Br)cc3)c[n+]3ccccc23)cc1 was read as Pf growth 48h 0.66µM*, SARS PLpro yeast -6%, NS1 inh -5% and Pf growth 96h 0.13µM*.
Screening COc1cccc(NC(=O)Nc2ccc(CC(=O)O)cc2)c1 returned Pf growth 48h 21%, SARS PLpro yeast -4%, NS1 inh 6% and Pf growth 96h 2.3µM*.
CCC(CO)NCc1ccc(-c2ccccc2)cc1 (stereo unspecified) was read as Pf growth 48h 14%, SARS PLpro yeast 3%, NS1 inh 0% and Pf growth 96h 3.7µM*.
Screening COc1ccc(-c2c(C)oc3c(CN4CCOCC4)c(O)ccc3c2=O)cc1 returned Pf growth 48h inconclusive, SARS PLpro yeast -1%, NS1 inh 0% and Pf growth 96h inconclusive.
`Cc1ccc(C)c(N2CCN(C3CCCCC3NS(=O)(=O)c3ccccc3)CC2)c1` (stereo unspecified) gave Pf growth 48h inconclusive, NS1 inh -5% and Pf growth 96h 12µM*.
Screening COc1ccccc1CNCc1ccc(OC)c(OC)c1OC returned Pf growth 48h -28%, SARS PLpro yeast -4%, NS1 inh 14% and Pf growth 96h 10µM*.
